Results filed as inconclusive are left out. Activity calls are given as the source filed them. Calls come from the whole dose curve; as a rule, active = well fitted curve in the direction sought with a large enough effect; inconclusive = small, poorly fitted or top-dose-only effect, or another doubt; inactive = no such curve, though single readings can be large or run the other way.

Our source for the outcome values is PubChem BioAssay AID1671192 (National Center for Advancing Translational Sciences (NCATS), 2021).

Sequence of Polyunsaturated fatty acid lipoxygenase ALOX15 (Homo sapiens) (P16050 whole entry, looked up): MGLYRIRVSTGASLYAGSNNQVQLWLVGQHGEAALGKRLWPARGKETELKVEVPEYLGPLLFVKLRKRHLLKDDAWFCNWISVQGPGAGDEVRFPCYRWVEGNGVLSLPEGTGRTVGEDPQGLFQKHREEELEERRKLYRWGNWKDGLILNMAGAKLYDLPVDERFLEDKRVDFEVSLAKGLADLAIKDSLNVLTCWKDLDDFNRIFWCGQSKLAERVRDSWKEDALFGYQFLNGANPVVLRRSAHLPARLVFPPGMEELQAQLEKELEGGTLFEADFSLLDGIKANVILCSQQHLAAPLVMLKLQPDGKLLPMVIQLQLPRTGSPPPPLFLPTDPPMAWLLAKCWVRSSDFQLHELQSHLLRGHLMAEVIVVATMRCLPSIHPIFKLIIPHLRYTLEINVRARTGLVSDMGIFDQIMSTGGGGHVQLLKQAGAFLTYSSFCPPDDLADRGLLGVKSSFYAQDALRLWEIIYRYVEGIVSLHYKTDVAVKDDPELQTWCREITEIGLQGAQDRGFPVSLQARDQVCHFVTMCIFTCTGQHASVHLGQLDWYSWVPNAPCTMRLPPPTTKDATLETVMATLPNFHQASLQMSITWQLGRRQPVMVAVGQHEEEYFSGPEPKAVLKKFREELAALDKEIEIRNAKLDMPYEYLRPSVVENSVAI

The target in this assay is Polyunsaturated fatty acid lipoxygenase ALOX15 (Homo sapiens) (UniProt P16050). Put plainly: Counterscreen qHTS for inhibitors of human arachidonate 12S-lipoxygenase (ALOX12): ALOX15 Assay. Conditions: purified ALOX15 enzyme activity; series mostly up to 110 µM. In a few lines:
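Xylenol orange–ferric complex formation, read as the 573 nm to 405 nm absorbance ratio, tracks product from 50 uM arachidonic acid turned over for 30 min at RT. Enzyme is 40 nM ALOX15, pH 7.5 HEPES buffer, compound-preincubated 15 min.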
(A counterscreen serves to expose hits that act by an unwanted route or on another target.)
Consider `CCC(=O)N1Cc2ccccc2CC2(CCCN(CC3CCNC3)C2)C1` (configuration not stated), for which the call was inactive. To `O=C(O)CCCC(=O)N1Cc2ccccc2CC2(CCCN(Cc3ccncc3)C2)C1` (configuration not stated) belongs “inactive”; to `CNCc1sc2ccccc2c1C`, “inactive”. For the compound `CN1CC(=O)N(C2CCNC2)Cc2c(NC3CCN(Cc4ccccc4)CC3)ncnc21` (configuration not stated), the compound was called inactive.

As for `FC(F)(F)c1cccc(C2=NOC3(CCN(Cc4ccccc4)C3)C2)c1` (configuration not stated), the compound was classed as inactive. Take `CC(=O)NCCC(=O)N1Cc2ccccc2CC2(CCCCN2CC2CCNC2)C1` (configuration not stated): the call was inactive.

`COCCCNC(=O)c1cc(C2CC2)nc2c1c(C1CCCN1)nn2-c1ccccc1` (configuration not stated): the outcome was inactive. To `CN1CC(=O)N(C2CCC2)Cc2c(NC3CCNCC3)ncnc21` belongs “inactive”; to `CC(CCc1ccccc1)Nc1ncnc2c1CN(C1CCNC1)C(=O)CN2C` (configuration not stated), “inactive”. Turning to `CNC1CCCc2ccccc21` (configuration not stated), the result was inactive. To `N#Cc1cccc(CN2CCCC(c3nc4ccc(F)cc4c(=O)[nH]3)C2)c1` (configuration not stated) belongs “inactive”. As for `CCN1CCC(c2nc3ccc(C)cc3c(=O)[nH]2)CC1`, the entry is “inactive”; as for `COc1ccc(-c2nc(C3CC3)nc3c2CCN(C(=O)c2ccc(C(F)(F)F)cc2)CC3)cc1`, “inactive”; as for `O=C(Nc1ccc(Cl)cc1Cl)c1c[nH]c2cccnc12`, “inactive”. To `Cc1cc(C(=O)NCc2cccs2)c2c(C3CCNC3)noc2n1` (configuration not stated) belongs “inactive”; to `Cc1noc(C)c1C(=O)N1Cc2ccccc2CC2(CCN(C)C2)C1` (configuration not stated), “inactive”; to `O=C1NCc2ccccc2CC12CCN(Cc1cccc(OC(F)(F)F)c1)C2` (configuration not stated), “inactive”. Regarding `O=C(NCc1ccc(Cl)nc1)c1cn2c(n1)CN(C(=O)c1ccccc1)CC2`, the result was inactive. Turning to `O=C1NCc2ccccc2CC12CCCN2Cc1ccc(Br)cc1` (configuration not stated), the call was inactive. To `CCc1ccc(S(=O)(=O)c2nnn3c2nc(NCc2ccc(F)cc2)c2ccccc23)cc1` belongs “inactive”. To `O=C(NC1CC1)c1cc(C2CC2)nc2onc(C3CCNCC3)c12` belongs “inactive”; to `O=C(O)CCC(=O)N1Cc2ccccc2CC2(CCCN2Cc2ccccc2)C1` (configuration not stated), “inactive”. As for `CC(C)c1nc2c(c(-c3ccc(Cl)cc3)n1)CCN(CC1CCCCC1)CC2`, the entry is “inactive”. Turning to `CN1CC(=O)N(C2CCNCC2)Cc2c1ncnc2N1CCC(N2CCOCC2)CC1`, the result was inactive.

`O=Cc1ccccc1-c1cncc(C(=O)O)c1`: the outcome was inactive. As for `COc1ccc(OC)c([S+](=O)([O-])c2nnn3c2nc(NCc2ccc(F)cc2)c2ccccc23)c1`, the entry is “inactive”. As for `Cc1noc(C)c1C(=O)N1Cc2ccccc2CC2(CCN(CC3CCNCC3)C2)C1` (configuration not stated), the call was inactive.

Take `NC(Cc1ccccc1)C(=O)N1CCC2(CC1)CN(C(=O)c1ccc(Cl)cc1)CCO2` (configuration not stated): the outcome was inactive. To `COc1cccc(-c2ccc(CN3C4CCC3CN(C(=O)Nc3ccccc3F)C4)cc2)c1` belongs “inactive”. As for `COc1ccc2c(c1)CCCN2C1CNC1`, the entry is “inactive”. As for `CCC(=O)N1Cc2ccccc2CC2(CCCCN2CC2CCOCC2)C1` (configuration not stated), the compound was called inactive. As for `CN1CC(=O)N(c2ccc(Cl)cc2)Cc2c(NCC3CC3)ncnc21`, the entry is “inactive”; as for `CN1CC(=O)N(C2CCNCC2)Cc2c(NCC3CCCCC3)ncnc21`, “inactive”; as for `CN1CC(=O)N(c2ccccc2F)Cc2c(NC3CCNCC3)ncnc21`, “inactive”. To `CCN1CCCC2(Cc3ccccc3CN(C(=O)c3ccccc3)C2)C1` (configuration not stated) belongs “inactive”. To `O=C1NCc2ccccc2CC12CCCN2Cc1ccccc1Cl` (configuration not stated) belongs “inactive”. Regarding `O=C(c1cc(C2CC2)nc2onc(C3CCCNC3)c12)N1CCCCC1` (configuration not stated), the result was inactive.
